IMPase cell inh = membrane-permeable compound that blocks inositol monophosphatase; P97697; CHO-M1 cells, IP1 accumulation, HTRF TR-FRET ratio; inhibition (IP1 accumulation), % at 46.1 µM; 120,000 tested, under 10 active; active means well fitted curve in the direction sought with a large enough effect in the signal ratio, not every such curve was filed as active; inconclusive means small, poorly fitted or top-dose-only effect, or a change in a side signal; inactive means no such curve, though single readings can be large or run the other way; the % refers to the signal ratio;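 further: cells stimulated with carbachol in lithium chloride buffer; plate controls were DMSO basal wells for no effect and reference inhibitor wells for full effect; higher means more IMPase inhibition seen as more IP1 and lower FRET ratio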
Target sequence (P97697 whole entry, looked up): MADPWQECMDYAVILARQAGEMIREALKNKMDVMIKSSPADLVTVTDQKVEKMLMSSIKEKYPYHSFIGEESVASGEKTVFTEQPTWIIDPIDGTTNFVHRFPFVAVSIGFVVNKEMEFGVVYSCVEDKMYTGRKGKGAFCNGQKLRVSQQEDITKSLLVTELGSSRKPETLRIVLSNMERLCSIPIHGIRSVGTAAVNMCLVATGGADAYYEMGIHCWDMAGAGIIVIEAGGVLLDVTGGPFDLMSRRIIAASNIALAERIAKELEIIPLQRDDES
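Carbachol-driven Gq signalling in CHO-M1 cells (2000/well) generates IP1. Compounds that block IMPase raise IP1 and so reduce the FRET signal from Eu-anti-IP1 and d2-IP1 after a 10 min room-temperature lysis.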
12-hLO inh = blocks human 12-lipoxygenase activity; purified 12-hLO, xylenol orange hydroperoxide absorbance; AID 1452; Potency, µM (highest dose often 57.1 µM), for inactives: at the highest dose activity change, negative = inhibition, actives largely listed as inhibitors; 150,000 compounds, 0.12% hits; active means well fitted curve in the direction sought with a large enough effect; inconclusive means small, poorly fitted or top-dose-only effect, or another doubt; inactive means no such curve, though single readings can be large; an effect the other way counts as inactive or inconclusive; further: potency means the concentration at half of the fitted maximal effect; nearly all actives have a fitted effect of over 55% in size
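Purified human 12hLO (150 nM), preincubated 15 min with compound, then 40 uM arachidonic acid for 30 min, room temperature, Hepes pH 7.0 with 0.01% Triton X-100. Hydroperoxide detected by ferrous iron/xylenol orange; 573/405 nm absorbance ratio gives reaction progress.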
HPGD inh = HPGD (human) dehydrogenase inhibition; P15428; purified HPGD, NADH fluorescence kinetic, PGE2 substrate; Potency, µM, for inactives: at the highest dose activity change, negative = inhibition, actives largely listed as inhibitors; 150,000 compounds, 4.3% hits; further: potency means the concentration at half of the fitted maximal effect
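20 nM HPGD preincubated 15 min at room temperature with compound in 50 mM Tris-HCl pH 8, 0.01% Tween 20. Started with 1 mM NAD+ and 30 uM prostaglandin E2; NADH fluorescence (360/450 nm) read 5 times over 30-s intervals, last minus first.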
ALDH1A1 inh = blocks purified human ALDH1A1 activity; Potency, µM (series often up to 75.3 µM), without a hit: at the highest dose activity, negative = inhibition, hits mostly inhibitors; Purified ALDH1A1, NADH fluorescence, propionaldehyde substrate; 220,000 compounds, 7.3% hits; P00352; AID 1030;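 further: potency means the concentration at half of the fitted maximal effect; plate controls were no enzyme wells and a reference inhibitor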
Target sequence (P00352 whole entry, looked up): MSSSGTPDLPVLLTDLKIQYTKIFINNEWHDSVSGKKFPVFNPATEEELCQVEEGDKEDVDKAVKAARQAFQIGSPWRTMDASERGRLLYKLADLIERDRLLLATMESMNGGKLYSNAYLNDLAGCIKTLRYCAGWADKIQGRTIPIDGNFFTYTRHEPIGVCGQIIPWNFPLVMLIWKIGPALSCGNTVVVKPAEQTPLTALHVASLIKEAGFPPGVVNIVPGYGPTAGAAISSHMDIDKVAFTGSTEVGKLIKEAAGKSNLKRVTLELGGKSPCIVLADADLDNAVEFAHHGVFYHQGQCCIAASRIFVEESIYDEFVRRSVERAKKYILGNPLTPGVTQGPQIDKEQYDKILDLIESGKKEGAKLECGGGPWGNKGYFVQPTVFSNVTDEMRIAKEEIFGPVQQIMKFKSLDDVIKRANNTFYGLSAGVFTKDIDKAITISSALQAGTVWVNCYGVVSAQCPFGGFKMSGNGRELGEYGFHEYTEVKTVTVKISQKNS
IMPase Li cell = membrane-permeable IMPase blocker, potentiated with lithium | CHO-M1 cells, IP1 TR-FRET (IP-One), carbachol + lithium | Potency, µM (doses to about 59.4 µM), inactives show at the highest dose activity, negative = IMPase inhibition, usual class: inhibitors | 210,000 compounds, 0.35% hits; active means well fitted curve in the direction sought with a large enough effect; inconclusive means small, poorly fitted or top-dose-only effect, or another doubt; inactive means no such curve, though single readings can be large; an effect the other way counts as inactive or inconclusive;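 further: IP1 builds up when IMPase is blocked and the TR-FRET signal falls; potency means the concentration at half of the fitted maximal effect; plate controls were basal vehicle for no effect and high inhibitor control for full effect; nearly all actives have a fitted effect of over 50% in size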
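IP1 accumulation measured by competitive TR-FRET in lysed CHO-M1 cells after 30 min compound exposure at 37C, with a small lithium addition to potentiate weak responses. Hill-equation AC50 from ratio and donor-channel data.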
PNC assembly inh = blocks assembly of the perinucleolar compartment; 140,000 compounds, 3.1% hits; AID 2417; activity change (PNC), negative = inhibition, % at 10 µM; PC3M PTB-GFP, PNC prevalence imaging, 16 h; hits give low values;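 active means readout at or below -70, meaning at least 70% loss of cells showing the perinucleolar compartment, a nuclear body marking cancer cells; inconclusive means readout between -30 and a set limit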;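 further: plate controls were DMSO wells for no effect and camptothecin positive control wells for full effect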
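Read-out is percentage of cells bearing a perinucleolar compartment, from automated 20x imaging of fixed, Hoechst-stained PC3M PTB-GFP cells. Cells were seeded 4 h, then exposed 16 h to compound (23 nl of library stock) in duplicate plates.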
An asterisk follows results filed as active; ? = inconclusive; · = no result shown; [ ] = remark or other dose. An excerpt weighted towards active compounds, which were near 11% of everything screened. Unless noted, the call rests on the fitted dose curve; in most records, active means well fitted inhibition curve with a large enough effect (not every such curve was filed as active); inconclusive means small, poorly fitted or top-dose-only effect, or another doubt; inactive means no such curve, though single readings can be large or run the other way. Unless noted, on the % scale 0 is the no-effect control and ±100 the full control effect.

SMILES	IMPase cell inh	12-hLO inh	HPGD inh	ALDH1A1 inh	IMPase Li cell	PNC assembly inh
N#CC1=C(N)Oc2n[nH]c(-c3cccnc3)c2C1c1ccc([N+](=O)[O-])o1 (configuration not stated)	·	·	·	-3.1%	3.4%	·
O=C1c2cccc3cccc(c23)C(=O)N1c1cccnc1	-15.6	-4.6%	·	2.7%	·	24.6
Nc1nc(NCCc2ccc(O)cc2)nc2nc(-c3ccco3)nn12	3.1	-5.9%	-14.3%	-6.3%	23.2%	·
N#C/C(=C\c1ccc(Cl)cc1Cl)c1nc(-c2cccc(Cl)c2)cs1	-7.2	·	·	·	·	·
CCOc1cc(CNc2ccc(O)cc2)cc(Br)c1OCc1ccccc1F	-3.4[1.84 µM]	-6.3%	-4.7%	28.2µM*	37.5%[38.3 µM]	?
CC(C)c1ccc(NC(=O)c2cccnc2)cc1	5.2	-0.3%	-11.8%	-8.6%	9.7%[38.3 µM]	34.8
C=CCn1c(=S)[nH]c2ccccc2c1=O	9.7	5.9%	-1.4%	-1.5%	-9.6%	-24.3
NCC1O[C@@H](OC2C(N)C[C@H](N)[C@@H](O[C@H]3OC(CO)C(O)C(N)C3O)C2O)C(O)C(O)C1O (some centres not stated)	·	-4.5%	-7.5%	6.8%	6.8%	·
O=C1CC(c2ccc(Cl)cc2)CC(=O)C1CS(=O)(=O)c1ccccc1 (configuration not stated)	·	·	·	7.08µM*	7.0%	·
CC(C)c1ccc(S(=O)(=O)c2cc3cc(Br)ccc3oc2=O)cc1	5.4	4.5%	-7.4%	-16.1%	14.1µM*	58.3
CSc1ccc(Cl)c(C(=O)OCC(=O)NCC(C)C)c1	-1.2	3.0%	14.1µM*	-13.1%	-7.6%[38.3 µM]	-18.9
COC(=O)c1ccc(C(NC(=O)OCc2ccccc2)/C(=C/[C@@H](C)C(=O)NCc2cc(F)cc(F)c2)c2cccnc2)cc1 (some centres not stated)	·	-2.2%	-7.2%	-0.1%	-5.8%	·
CSc1ccccc1N=Cc1nc(-c2ccccc2)oc1O	1.1	-25.0%	?	5.01µM*	14.7%[38.3 µM]	36.4
Cc1ccc(NC(=O)Cn2c(-c3nonc3N)nc3ccccc32)cc1C	-3.0	·	·	·	·	·
COc1cc(C2NC(=O)NC(O)(C(F)(F)F)C2C(=O)c2ccc(Cl)cc2)ccc1O (configuration not stated)	3.7	-17.9%	-15.2%	?	-9.8%[38.3 µM]	26.8
CCOc1c(OC(C)=O)ccc(/C=C2\N=C(SCC)SC2=O)c1[N+](=O)[O-]	-1.9	-20.3%	10µM*	?	2.2%[38.3 µM]	-10.0
Cc1ccc(NC(=O)C2CCN(S(=O)(=O)c3c(C)[nH]c(=O)[nH]c3=O)CC2)cc1	-2.8[1.84 µM]	2.2%	-3.2%	0.8%	10.3%[38.3 µM]	-97.8*
CCCCC/C=C\C\C=C/C=C/C=C/[C@@H](SCC(N)C(=O)O)[C@@H](O)CCCC(=O)O (some centres not stated)	·	-0.1%	2.3%	4.0%	17.5%	·
COc1cccc(CNc2ccccc2O)c1OCc1ccccc1F	·	·	·	14.1µM*	10.1%	·
O=C(COC(=O)c1ccc2ccccc2c1)Nc1ncc(C(F)(F)F)cc1Cl	-6.8	-7.0%	-33.1%	-13.6%	?	4.5
CC(C)CCNC(=O)Cc1c(C(=O)O)[nH]c2ccc(Cl)cc12	-0.7	-4.5%	·	?	·	0.0
COC(=O)c1ccc(Sc2ccccc2NS(=O)(=O)c2ccc(NC(C)=O)cc2)nc1	-6.3[1.84 µM]	-1.4%	-15.4%	11.2µM*	15.2%[38.3 µM]	?
COc1cc(NC(=O)CSc2nnnn2-c2ccccc2)cc(OC)c1OC	4.7	-5.8%	2.7%	13.8%	-2.9%[38.3 µM]	-7.8
COC(=O)[C@@]1(C)C=C[C@@H](Cc2ccccc2)N1C	·	-3.7%	-9.5%	?	3.5%	·
CCOCCCNC(=O)C(NC(=O)Cc1cccs1)c1ccc(OC)cc1 (configuration not stated)	·	·	·	0.8%	-0.9%	·
SMILES	IMPase cell inh	12-hLO inh	HPGD inh	ALDH1A1 inh	IMPase Li cell	PNC assembly inh
Cc1cc2c(c(=O)n1Cc1ccccn1)C(c1ccc3c(c1)OCO3)C(C#N)=C(N)O2 (configuration not stated)	7.3	-1.4%	-12.5%	12.6µM*	7.9%[38.3 µM]	-11.3
C[C@@](N)(C(=O)O)[C@@H]1C[C@@H]1C(=O)O	·	·	·	2.5%	-23.0%	·
COc1ccc(NC(=O)c2ccc3c(c2)NC(=O)CS3)cc1S(=O)(=O)Nc1ccc(Br)cc1	·	·	·	10µM*	-5.0%	·
CC1CCN(C(=O)CSc2nc3ccccc3c(=O)[nH]2)CC1	·	·	·	?	13.0%	·
CCCc1cc(=O)n2[nH]c(-c3ccccc3)cc2n1	-1.2	6.5%	?	?	-1.6%	-100.0*
O=C(COC(=O)c1ccc([N+](=O)[O-])s1)NC(c1ccccc1)c1ccccc1	·	-4.5%	-20.0%	22.4µM*	1.3%	-116.5*
CC(=O)c1c(C)n(-c2ccc(C)cc2)c2ccc(OC(=O)COc3ccccc3)cc12	-2.8	·	·	·	·	·
O=c1/c(=C\c2cccnc2)sc2nc3ccccc3n12	2.0	-3.2%	-6.7%	1.8%	21.0%[38.3 µM]	2.2
Nc1nc(NCc2ccco2)nc(N2CCN(Cc3ccccc3)CC2)c1[N+](=O)[O-]	·	·	·	-5.3%	·	·
CC(/C=N/n1c(COc2ccccc2)n[nH]c1=S)=C\c1ccccc1	1.0	?	5.62µM*	?	5.4%[38.3 µM]	80.3
CN1C[C@H](c2ccccc2)C(O)([C@]2(c3ccccc3)CN(C)C[C@@H](c3ccccc3)C2=O)[C@H](c2ccccc2)C1 (some centres not stated)	·	8.5%[11.4 µM]	-1.6%	-8.1%[13.5 µM]	28.1%	·
O=C(NCC1CCCO1)c1cc(-c2ccccc2)on1 (configuration not stated)	6.6	-1.7%	?	1.9%	12.3%[38.3 µM]	?
Cc1ccc(CSc2nnc(-c3ccc4c(c3)OCO4)o2)cc1	1.9	-3.5%	-27.4%	-2.3%	-26.9%[38.3 µM]	5.9
C=CCN1CCN(C(c2cc(OC)ccc2OC)c2nnnn2CC2CCCO2)CC1 (configuration not stated)	8.6	1.5%	-12.3%	28.2µM*	18.2%[38.3 µM]	?
Cc1ccc(C)c(/C(O)=C2\C(=O)C(=O)N(Cc3cccnc3)C2c2cccnc2)c1 (configuration not stated)	-23.5	-10.8%	25.1µM*	?	7.08µM*	5.4
CN(C)CCN(C(=O)c1ccc(N2C(=O)CCC2=O)cc1)c1nc2cc3c(cc2s1)OCCO3	·	·	·	28.2µM*	-4.1%	·
CCN(CC)S(=O)(=O)c1cc(NC(=O)COC(=O)CCC(=O)c2cccs2)ccc1C	·	·	·	-7.7%	0.1%	·
CCOC(=O)C1=C(c2ccccc2)OC(N)=C(C#N)C1c1ccc(Cl)s1 (configuration not stated)	-1.7	-27.9%	-12.2%	1.78µM*	4.1%[38.3 µM]	-20.7
C/C(=N\NC(=O)c1cc(-c2cccc([N+](=O)[O-])c2)n[nH]1)c1ccccc1O	·	-0.9%	-21.1%	-4.3%	-4.7%	49.8
COc1cc(C2C(C#N)=C(N)Oc3cc(N)ccc32)cc(OC)c1OC (configuration not stated)	2.7	6.7%	-17.3%	3.4%	0.4%	-89.3*
Cc1ccc(C)n1-c1sc2c(c1C#N)CCC(C)C2 (configuration not stated)	6.4	?	-26.0%	25.1µM*	50.9%[38.3 µM]	-9.0
CCCCn1c(-c2csc3ccccc23)n[nH]c1=S	-1.1	-9.9%	?	?	30.1%[38.3 µM]	3.8
CCCn1c(CN2CCCCC2C)nc2c1c(=O)n(C)c(=O)n2C (configuration not stated)	8.8	0.2%	-2.0%	6.3%	12.2%[38.3 µM]	-95.1*
Cc1cccc(-n2nnnc2SCC(=O)NCCN2C(=O)CSC2=O)c1	-2.5	-3.2%	-4.1%	20µM*	-1.6%[38.3 µM]	26.7
CC(C)NC[C@H]1CCc2cc(CO)c([N+](=O)[O-])cc2N1	5.5[20.6 µM]	0.1%[25.6 µM]	-0.1%	19.1%[20.9 µM]	-0.3%	·
